# Experimental data reported in article PMC5540273 (PLoS ONE, 2017).
# How the values were obtained:
# Details in all cases: concentration: 1 μM, replicates: in singlicate; n = 1
# [1] = tested on: FLT3-autoinhibited
# [2] = tested on: FLT3
# [3] = tested on: FLT4
# [4] = tested on: FRK
# [5] = tested on: FYN
# [6] = tested on: GAK
# [7] = tested on: T1, GCN2(Kin.Dom.2,S808G)
# T1 construct: gene EIF2AK4
# [8] = tested on: GRK1
# [9] = tested on: T2, GRK2
# T2 construct: gene ADRBK1
# [10] = tested on: T3, GRK3
# T3 construct: gene ADRBK2
# 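Further: KINOMEscan kinase panel screen.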
SMILES,%Inh [1] [%],%Inh [2] [%],%Inh [3] [%],%Inh [4] [%],%Inh [5] [%],%Inh [6] [%],%Inh [7] [%],%Inh [8] [%],%Inh [9] [%],%Inh [10] [%]
Fc1ccc(-c2nn3c(OCC(F)(F)F)cccc3c2-c2ccncc2)cc1 [GW514784],0,4,0,5,0,85,0,0,0,45
Cc1ccc(NC(=O)c2ccnc(N3CCN(C)CC3)c2)cc1-c1ccc(C(=O)NCC2CC2)cc1 [GW775604],0,0,0,0,0,0,0,0,0,33
CNc1ncnc2[nH]ncc12 [SKF-18355],0,0,0,0,0,0,0,29,0,0
COc1cc2c(cc1OCCN1CCN(C)CC1)ncc1c3ccc(C#N)cc3[nH]c21,97.4,98.6,0,2,25,99.6,90.8,32,0,0
COc1ccc(Nc2nccc(N3CCC(NC(=O)Nc4cc(C)ccc4C)C3)n2)cc1 (centres unmarked) [GSK1379741],0,0,1,0,2,9,0,0,0,0
